This is an account of results in PubChem BioAssay (NCATS).

The nature of assay [1]: Primary qHTS for small molecule stabilizers of the endoplasmic reticulum resident proteome: Secreted ER Calcium Modulated Protein (SERCaMP) assay (AID 1508630; active = well fitted curve in the direction sought with a large enough effect; an effect the other way counts as inactive or inconclusive). An outline of the steps:
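GLuc-SERCaMP-expressing SH-SY5Y cells, pretreated 16 h with compound, are challenged with thapsigargin to empty ER calcium stores; after 4 h, coelenterazine is added directly to the medium and luminescence is imaged.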
Background: In qHTS, concentration-response curves come from the screen itself.

A short description of assay [2]: A High-Content qHTS Against Drug Library for the Identification of Small Molecules that Inhibit DYT1 Early Onset Primary Dystonia-Associated Cell Pathology (AID 1645839; calls by dose curve; also: series mostly up to about 46 µM). An outline of the steps: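 Flp-In T-REx 293 cells with tetracycline-inducible EGFP-delE hTOR1A (WT EGFP-hTOR1A as reference), 800 cells/well; compound added with tetracycline, 48 h at 37 C. Fixed, permeabilized cells imaged; %pathology (punctate TorsinA) primary, cell count counterscreen.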

The target of assay [3] is Cytochrome P450 2D6 (Homo sapiens) (UniProt P10635). Put plainly: Cytochrome P450 family 2 subfamily D member 6 (CYP2D6) small molecule antagonists: luciferase biochemical (cell-free) qHTS assay (AID 1645840). Also: nearly all actives have a fitted effect of over 55% in size. Also: potency is read from the fitted curve at half-maximal effect. An outline of the steps:
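P450-Glo luminescent screen: recombinant CYP2D6 enzyme–proluciferin substrate mix preincubated with compound 10 min at room temperature, then NADPH regeneration added for 1 h at room temperature. Detection reagent added for 20 min; luciferin light read as relative luminescence units.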

Assay [4] addresses Cytochrome P450 2C9 (Homo sapiens) (UniProt P11712). Nature of the assay: Cytochrome P450 family 2 subfamily C member 9 (CYP2C9) small molecule antagonists: luciferase biochemical (cell-free) qHTS assay (AID 1645842). Also: nearly all actives have a fitted effect of over 55% in size. Also: potency is read from the fitted curve at half-maximal effect. An outline of the steps:
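Luminescence, after 20 min with luciferin detection reagent, reflected CYP2C9 turnover during a 1 h NADPH-driven reaction at 37C. Enzyme-substrate mix contained 0.4% bovine serum albumin and was preincubated with compound 10 min at room temperature.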

Several values for one entry are separate records, joined by “and”; a condition that tells them apart may be missing. Equal values may be shown once. Inconclusive results are not listed. The source holds several records for some structures; these can differ, active in one and inactive in another. Activity calls are given as the source filed them. Unless noted, calls follow the shape of the dose curve; as a rule, active = well fitted curve in the direction sought with a large enough effect in the repeat runs; inconclusive = weak or mixed curves; inactive = no such curve, though single readings can be large; an effect the other way counts as inactive or inconclusive.

Cytochrome P450 2D6 (Homo sapiens), sequence (P10635 whole entry, looked up): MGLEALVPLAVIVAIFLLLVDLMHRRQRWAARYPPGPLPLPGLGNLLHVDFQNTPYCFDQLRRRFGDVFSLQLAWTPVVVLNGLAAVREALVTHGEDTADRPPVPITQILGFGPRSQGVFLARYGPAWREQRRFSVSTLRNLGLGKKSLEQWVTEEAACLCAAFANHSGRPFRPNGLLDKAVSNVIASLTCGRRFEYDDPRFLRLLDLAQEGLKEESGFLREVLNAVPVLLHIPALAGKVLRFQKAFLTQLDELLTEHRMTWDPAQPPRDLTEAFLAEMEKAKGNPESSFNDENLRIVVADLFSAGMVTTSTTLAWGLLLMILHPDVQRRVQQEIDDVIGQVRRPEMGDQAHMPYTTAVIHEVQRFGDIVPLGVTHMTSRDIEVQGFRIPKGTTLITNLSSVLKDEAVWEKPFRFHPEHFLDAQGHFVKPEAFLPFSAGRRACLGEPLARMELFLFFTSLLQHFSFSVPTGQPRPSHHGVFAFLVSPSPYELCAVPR
Cytochrome P450 2C9 (Homo sapiens), sequence (P11712 whole entry, looked up): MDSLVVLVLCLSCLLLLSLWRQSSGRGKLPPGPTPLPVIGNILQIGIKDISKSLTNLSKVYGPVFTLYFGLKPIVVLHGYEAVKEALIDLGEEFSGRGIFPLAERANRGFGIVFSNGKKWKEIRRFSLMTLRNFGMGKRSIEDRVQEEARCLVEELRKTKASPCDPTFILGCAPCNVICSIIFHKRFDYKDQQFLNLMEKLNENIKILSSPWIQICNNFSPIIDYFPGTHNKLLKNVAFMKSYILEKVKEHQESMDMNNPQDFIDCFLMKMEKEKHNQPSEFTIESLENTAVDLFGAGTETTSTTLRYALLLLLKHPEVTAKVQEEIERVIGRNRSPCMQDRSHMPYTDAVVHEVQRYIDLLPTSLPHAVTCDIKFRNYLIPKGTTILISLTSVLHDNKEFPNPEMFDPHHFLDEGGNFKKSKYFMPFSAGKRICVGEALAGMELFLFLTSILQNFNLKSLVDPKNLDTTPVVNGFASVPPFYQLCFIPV

`NC1=N[C@@]2(c3cc(NC(=O)c4ccc(F)cn4)ccc3F)COC[C@@H]2CS1`: in assay [1], the Potency result was “inactive”.
In the case of `CC(C)OC(=O)CCCC=CC[C@@H]1[C@H](C=C[C@@H](O)COc2cccc(C(F)(F)F)c2)[C@H](O)C[C@@H]1O`, the Potency entry in assay [1] is “inactive”.
On to `CC1(C)S[C@H]2[C@H](NC(=O)[C@@H](N)c3ccc(O)cc3)C(=O)N2[C@@H]1C(=O)O`, for which the Potency result in assay [1] was “inactive”.
For the molecule `O=C(O)c1cc(-c2ccccc2)nc2ccccc12`, the Potency entry in assay [1], in assay [2] and in assay [3] was “inactive” in each case. In assay [4], the Potency is 27 µM (active) and inactive.
For `NC[C@@H]1O[C@@H](O[C@H]2[C@@H](O)[C@H](O[C@@H]3[C@@H](O)[C@@H](N)C[C@H](N)[C@H]3O[C@H]3O[C@H](CN)[C@@H](O)[C@@H](O)[C@H]3N)O[C@H]2CO)[C@H](N)[C@@H](O)[C@@H]1O`, in assay [1], the Potency entry is “inactive”.
As to `CC(C)C(=O)Nc1ncc(-c2cc(C(F)F)nn2-c2c(Cl)cccc2Cl)s1`, the Potency entry in assay [1] was “inactive”. The Potency in assay [3] is 10.7 µM (active); in assay [4], 5.35 µM (active).
With `CCCCC1C(=O)N(c2ccccc2)N(c2ccccc2)C1=O`, the Potency entry in assay [2] and in assay [3] was “inactive” throughout. In assay [4], the Potency was 8.71 µM (active).
Regarding `CC(C)OC(=O)C(C)(C)Oc1ccc(C(=O)c2ccc(Cl)cc2)cc1`, the Potency entry in assay [2] and in assay [3] was “inactive” each time. For the same molecule, in assay [4], the Potency is 2.45 µM (active).
Turning to `CC(=O)Oc1cc2c(s1)CCN(C(C(=O)C1CC1)c1ccccc1F)C2` (stereo not drawn), the Potency result in assay [1] was “inactive”. The Potency in assay [3] is 11 µM (active) and 10.7 µM (active); in assay [4] it was 4.36 µM (active) and 4.25 µM (active).
Take `O=C1NC(=O)C(c2ccccc2)(c2ccccc2)N1`: the Potency result in assay [1], in assay [2] and in assay [3] was “inactive” each time.
